According to the supplement of paper PMC5662767:
Counter-ions that a name gives are not always drawn.

Tested on: Drosophila S2 cl14 SmoIP sensor cells
Assay: normalized SmoIP GFP fluorescence (untreated unstimulated = 0%, untreated Hh-stimulated = 100%); higher = more Smo activation sensor fluorescence
Details: compound concentration: 2 uM, 24 h
[1] = stimulation: Hh conditioned medium (+Hh)
[2] = stimulation: mock conditioned medium (-Hh)
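Note: flow cytometry read-out as median GFP intensity of gated cells, compounds added 30 min before Hh-conditioned or mock medium, mock-treated cells serving as unstimulated baseline.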

Structure (SMILES)	normalized SmoIP GFP fluorescence [1] [%]	normalized SmoIP GFP fluorescence [2] [%]
CCNC(=O)Nc1ccc(-c2nc3c(c(N4CCOC[C@@H]4C)n2)CCN(C2COC2)C3)cc1	93.3	-0.151
O=C(O)C(O)Cc1ccc(O)c(O)c1 (configuration not stated) [Sodium-Danshensu]	93.6	-2.82
CC(=O)Nc1nc(C)c(-c2ccc(Cl)c(S(=O)(=O)NCCO)c2)s1	130	-1.13
COc1ccccc1N1CCN(CCN2C(=O)CC3(CCCC3)CC2=O)CC1	102	-17.9
CO[C@H]1C[C@@H]2CC[C@@H](C)[C@@](O)(O2)C(=O)C(=O)N2CCCC[C@H]2C(=O)O[C@H]([C@H](C)C[C@@H]2CC[C@@H](OP(C)(C)=O)[C@H](OC)C2)CC(=O)[C@H](C)/C=C(\C)[C@@H](O)[C@@H](OC)C(=O)[C@H](C)C[C@H](C)/C=C/C=C/C=C/1C [Deforolimus]	23.8	-8.56
CC(C)(C#N)c1ccc(N2C(=O)OCc3cnc4ccc(-c5cnc6ccccc6c5)cc4c32)cc1	148	28.4
O=C(COc1cccc2c(=O)[nH]ccc12)c1ccccc1	139	0.334
CNC(=O)[C@H](Cc1ccccc1)NC(=O)[C@H](CC(C)C)[C@H](CSc1cccs1)C(=O)NO	94.8	-2.48
CC[C@@H](C)Nc1cc(C(=O)N[C@H]2C[C@H]3CC[C@@H](C2)N3c2ccc(C(=O)C3CC3)cn2)c(C)cc1C(N)=O	150	18
CC(C(=O)O)c1ccc2c(c1)CC(=O)c1ccccc1S2 (configuration not stated) [zaltoprofen]	111	-1.97
CC(C)OC(=O)C1=CN(C(=O)c2ccc(F)c(F)c2)CC(C)(C)c2c1[nH]c1ccccc21	117	12.5
C1=C/COCc2cc(ccc2OCCN2CCCC2)Nc2nccc(n2)-c2cccc(c2)COC/1 [pacritinib-sb1518]	114	1.72
COC(=O)N[C@@H](C)CNc1nccc(-c2cn(C(C)C)nc2-c2cc(Cl)cc(NS(C)(=O)=O)c2F)n1	170	48.8
Nc1cc(F)ccc1NC(=O)/C=C/c1cnn(C/C=C/c2ccccc2)c1 [rgfp966]	112	-0.775
COC(=O)N1CCN(Cc2cccc(NC(=O)Nc3ccc(C)nc3)c2F)CC1	125	-11.4
CC(=O)N1CCN(CCOc2ccc(C3CCN(C4=Nn5c(nnc5C(F)(F)F)CC4)CC3)cc2)CC1	192	15
O=P(O)(O)C(O)(Cn1ccnc1)P(=O)(O)O [Zoledronic-Acid]	98.3	-5.54
CN1CCN(CCCN2c3ccccc3Sc3ccc(C(F)(F)F)cc32)CC1 [trifluoperazine-dihydrochloride]	108	4
FC(F)c1nc2ccccc2n1-c1nc(N2CCOCC2)nc(N2CCOCC2)n1	90.8	-6.73
O=C(c1ccc(Nc2nccc(-c3cc4ccccc4s3)n2)cc1)N1CCC(N2CCCC2)CC1	106	1.1
COc1cc2ncnc(Nc3ccc(F)c(Cl)c3)c2cc1OCCCN1CCOCC1 [Gefitinib]	116	-4.53
CCc1nc(N)nc(N)c1-c1ccc(Cl)cc1 [Pyrimethamine]	101	0.702
COc1ccc(-n2nc(C(N)=O)c3c2C(=O)N(c2ccc(N4CCCCC4=O)cc2)CC3)cc1	102	-1.56
Cc1cc(Nc2cc(CN3CCOCC3)c3nc(C)c(Cc4ccc(Cl)cc4F)n3n2)n[nH]1	109	-5.53
O=C1NC(=O)C(=Cc2ccc(-c3ccc(F)cc3)o2)S1 (stereo in doubt)	102	-2.48
CN1CCN(c2ccc3nc(-c4c(N)c5c(F)cccc5[nH]c4=O)[nH]c3c2)CC1	63.2	69.1

Structure (SMILES)	normalized SmoIP GFP fluorescence [1] [%]	normalized SmoIP GFP fluorescence [2] [%]
Cc1csc(-c2nnc(Nc3ccc(Oc4ncccc4-c4ccnc(N)n4)cc3)c3ccccc23)c1	102	-0.747
O=C(NCc1ccccc1)c1csc(Nc2ccncn2)n1 [Thiazovivin]	72.7	-11.6
CCn1c2ccccc2c2cc(Nc3ccnc(NCCCN4CCOCC4)n3)ccc21 [ehop-016]	100	-3.62
COc1ccccc1OCCNCC(O)COc1cccc2[nH]c3ccccc3c12 (configuration not stated) [carvedilol]	118	-7.78
Cc1ccc(C(=O)c2cc(O)c(O)c([N+](=O)[O-])c2)cc1 [tolcapone]	108	-2.48
Cc1cc(-c2ccc(CC(=O)Nc3ccc(-c4cccnc4)cc3)cc2)ccn1	247	10.6
CNC(=O)c1ccc(N2C(=S)N(c3cnc(C#N)c(C(F)(F)F)c3)C(=O)C23CCC3)cc1F	105	-0.0369
CC1(C)CCC(c2ccc(Cl)cc2)=C(CN2CCN(c3ccc(C(=O)NS(=O)(=O)c4ccc(N[C@H](CCN5CCOCC5)CSc5ccccc5)c(S(=O)(=O)C(F)(F)F)c4)cc3)CC2)C1	108	20.1
C[C@H](Nc1ncnc2nc[nH]c12)c1cc2cccc(Cl)c2c(=O)n1-c1ccccc1	98	-4.24
COc1cc(Nc2ncc3c(n2)-c2ccc(Cl)cc2C(c2c(F)cccc2OC)=NC3)ccc1C(=O)O	89.5	83
CC(=O)N1CCN(c2ccc(OCC3COC(Cn4ccnc4)(c4ccc(Cl)cc4Cl)O3)cc2)CC1 (configuration not stated) [Ketoconazole]	109	2.64
NC(=O)c1ncn([C@@H]2O[C@H](CO)[C@@H](O)[C@H]2O)c1N [Acadesine]	127	-15.4
NC1(Cc2ccc(Cl)cc2)CCN(c2ncnc3[nH]ccc23)CC1	115	8.36
CC(C)C[C@@H](C(=O)N[C@H](C(=O)OC1CCCC1)c1ccccc1)[C@H](O)C(=O)NO [CHR-2797(Tosedostat)]	108	3.72
O=C(Nc1cccc2cccnc12)c1ccc(N2C(=O)[C@@H]3[C@H](C2=O)[C@@H]2C=C[C@H]3C2)cc1 [iwr-1-endo]	114	-4.92
CCn1cc(-c2ccnc3[nH]c(-c4cccc(CN(C)C)c4)cc23)c(-c2ccc(NC(=O)N(C)C)cc2)n1	173	-0.747
Fc1ccc(C(c2ccc(F)cc2)N2CCN(C/C=C/c3ccccc3)CC2)cc1 [flunarizine-dihydrochloride]	134	6.74
CCCCCCCN(CC)CCCC(O)c1ccc(NS(C)(=O)=O)cc1 (configuration not stated) [ibutilide-fumarate]	108	-6.16
Oc1ccc(/C=C/c2cc(O)cc(O)c2)cc1 [Resveratrol]	104	-4.25
COc1cc2nc(N3CCCN(C)CC3)nc(NC3CCN(Cc4ccccc4)CC3)c2cc1OC	109	1.61
Cc1ccc(C(=O)Nc2ccc(CN3CCN(C)CC3)c(C(F)(F)F)c2)cc1C#Cc1cnc2[nH]ncc2c1	104	3.88
Cc1nn(-c2ccccc2)c(C)c1C=NN1CCN(Cc2ccccc2)CC1 [sant-1]	103	-2.59
Cn1ncnc1[C@H]1c2n[nH]c(=O)c3cc(F)cc(c23)N[C@@H]1c1ccc(F)cc1	107	-2.82
COC(=O)N[C@H](C(=O)N1CCC[C@H]1c1ncc(-c2ccc(-c3ccc(-c4cnc([C@@H]5CCCN5C(=O)[C@@H](NC(=O)OC)C(C)C)[nH]4)cc3)cc2)[nH]1)C(C)C	112	7.39
COc1cc(Br)c(Nc2nc(-c3c(C)nc4ncccn34)cs2)c(Br)c1	110	5.12
